# Measured values published in the supplement of paper PMC12636033.
# ± gives the standard deviation of the averaged measurements. In all, about 33,000 sequences were measured (“E-score (rank enrichment, -0.5 to 0.5)”: median about -0.0043, highest 2% from about 0.24 on). For the sample, the highest values were picked, then their nearest neighbours and some sequences at random.
# System: 2Sp-muMax20 (muMax20 with two 2,6-bis(methyl)pyridine Cys staples)
# Assay: PBM 8-mer E-score (E-score (rank enrichment, -0.5 to 0.5)); higher = stronger preferential binding
# Procedure: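 Protein binding microarray (universal PBM chip covering all 10-mers in fixed probe flanks) with chemically synthesized human Max(13-93) bHLH-LZ analogs (not full-length Max) bearing noncanonical residues (hArg, Tha, Aib, Nle at 65) and aromatic Cys staples. Read-out per 8-mer (and its reverse complement): E-score (rank-based enrichment, -0.5 to 0.5) and Z-score of median probe intensity.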
row,Sequence,PBM 8-mer E-score
1,CCCGTGTC,-0.204 ± 0.024
2,AACTATAC,0.114 ± 0.06
3,CGGCGGAG,-0.149 ± 0.039
4,CTACGACA,-0.0631 ± 0.043
5,ACATAGAC,0.115 ± 0.034
6,GTCTTTGA,-0.121 ± 0.016
7,GTAATTGA,0.0816 ± 0.034
8,AATAACAA,0.259 ± 0.041
9,AACACGTC,0.0953 ± 0.04
10,CATGTGGC,0.173 ± 0.13
11,CAGCGTCC,-0.107 ± 0.044
12,ATTAGAAG,0.138 ± 0.075
13,CAAGCGCA,0.245 ± 0.058
14,AATTAATG,0.215 ± 0.028
15,AATAATGC,0.143 ± 0.1
16,ATATGGGG,0.239 ± 0.024
17,CACATTCG,0.00422 ± 0.036
18,ACATCATA,0.244 ± 0.064
19,AAATAGAC,0.257 ± 0.0069
20,ACCGCCCT,-0.0858 ± 0.06
21,CCATAATA,0.161 ± 0.054
22,AAGCTGTA,0.168 ± 0.027
23,CTACTACA,0.0934 ± 0.18
24,AAAAATCG,-0.00934 ± 0.012
25,ACACAATA,0.247 ± 0.029

row,Sequence,PBM 8-mer E-score
1,ACATGTAC,0.311 ± 0.0047
2,AATATAAT,0.22 ± 0.015
3,CCTGCCAC,-0.0854 ± 0.043
4,ACACCCCA,0.208 ± 0.015
5,ATATTCAG,0.126 ± 0.074
6,CAAGTGTG,0.119 ± 0.073
7,CGTCTTTA,0.0497 ± 0.034
8,GCACATCC,0.0732 ± 0.072
9,CTAGAGTC,-0.122 ± 0.025
10,ATAAAAAG,0.315 ± 0.0042
11,TAACGACA,0.087 ± 0.0014
12,ATTCTACA,0.253 ± 0.021
13,GAAAATGC,0.127 ± 0.028
14,GCATATTA,0.153 ± 0.0097
15,AATACTTA,0.05682 ± 0.00026
16,GCCCGGGC,-0.296 ± 0.055
17,GCTTTTCA,0.0545 ± 0.063
18,ACCCTCCT,-0.0498 ± 0.0072
19,CTGAACAA,-0.00871 ± 0.029
20,CCATCCCG,-0.00777 ± 0.0093
21,GAAATAAC,-0.1 ± 0.05
22,ATACAGTA,0.259 ± 0.013
23,GCCTTCTA,0.0133 ± 0.025
24,AATATATT,0.2823 ± 0.0018
25,ATAACAGG,-0.0186 ± 0.03

row,Sequence,PBM 8-mer E-score
1,ATAATTAA,0.183 ± 0.096
2,GGAGGGGA,0.244 ± 0.028
3,ACCCTATA,-0.0592 ± 0.015
4,AGCCGGTG,-0.254 ± 0.045
5,CATACCTA,0.0465 ± 0.0019
6,AATCACGA,-0.0412 ± 0.011
7,CACGGCGA,-0.0774 ± 0.0095
8,ATGCATAA,0.114 ± 0.045
9,TGATTGCA,0.286 ± 0.081
10,GGATAAAA,0.0526 ± 0.098
11,ACAAACGC,-0.0614 ± 0.035
12,ATAACACC,0.0871 ± 0.057
13,CAGTGGCA,-0.004 ± 0.031
14,ACGAGATG,-0.00212 ± 0.067
15,AGGGTGGA,-0.0107 ± 0.009
16,CCACACAA,0.0212 ± 0.012
17,GAATACGC,0.0401 ± 0.069
18,ACATATAT,0.309 ± 0.061
19,GGTAAACC,-0.203 ± 0.077
20,CTCTTCCA,-0.0254 ± 0.029
21,TGTGAAAA,0.289 ± 0.035
22,AGAAACAA,0.23 ± 0.034
23,ATGCTTTC,0.125 ± 0.017
24,AACGCGCA,0.0173 ± 0.051
25,AGCCGTTA,-0.114 ± 0.018

row,Sequence,PBM 8-mer E-score
1,GTGATGCA,0.186 ± 0.078
2,AACCCTTC,0.0889 ± 0.037
3,AGTAATAG,0.254 ± 0.02
4,ACGTGCAC,0.273 ± 0.051
5,ACGCATAG,-0.0802 ± 0.035
6,GAATTGAA,0.0949 ± 0.085
7,ATCCCCCA,-0.224 ± 0.14
8,CAGTTCGC,-0.0265 ± 0.073
9,CGCGGGAA,0.0597 ± 0.013
10,CACGTGCA,0.419 ± 0.027
11,AAAATCAC,0.28 ± 0.0095
12,AACGTGGC,0.163 ± 0.041
13,AATGTATC,0.151 ± 0.022
14,ATATCCCC,0.28 ± 0.028
15,ATTGCATC,0.134 ± 0.014
16,ATTTGAAG,0.0351 ± 0.054
17,ACCATGTA,0.0783 ± 0.049
18,ACCGAAAA,-0.0179 ± 0.15
19,TGTACAAA,0.244 ± 0.054
20,GTTCCTCA,-0.0919 ± 0.021
21,ATTCTCAC,0.0448 ± 0.078
22,CAGCATGA,0.131 ± 0.046
23,AATAATAC,-0.0356 ± 0.042
24,CTTTAAAC,0.0827 ± 0.097
25,GTGTATTA,0.239 ± 0.069

row,Sequence,PBM 8-mer E-score
1,AAGGGTTG,0.0285 ± 0.053
2,CCAAGCAC,0.235 ± 0.038
3,ACTAGAAC,0.0769 ± 0.048
4,AGGTGGTG,-0.104 ± 0.087
5,CTCCCAAA,0.143 ± 0.084
6,ATCGAGAA,0.0729 ± 0.041
7,AAGATATC,0.211 ± 0.14
8,AATGTACG,0.0758 ± 0.021
9,AAATATTC,0.249 ± 0.043
10,CAGCTTGG,-0.0934 ± 0.012
11,ACGTGATA,0.222 ± 0.02
12,ACGATACA,0.0917 ± 0.079
13,CACGCCCG,0.0249 ± 0.038
14,CAATGACA,0.128 ± 0.054
15,ACCCCCAC,-0.19 ± 0.027
16,TCAACCGA,-0.0249 ± 0.02
17,CTTCTTTA,0.245 ± 0.01
18,GACTCTAC,-0.0372 ± 0.069
19,CCAGAGAC,-0.05 ± 0.076
20,AATTCCGA,-0.0265 ± 0.07
21,GCCATTCC,-0.155 ± 0.069
22,ACCAGGTA,-0.11 ± 0.012
23,AGAGTCGC,0.0183 ± 0.052
24,AAAAGGCC,0.3 ± 0.0042
25,ATCGATAA,0.00019 ± 0.013

row,Sequence,PBM 8-mer E-score
1,GAGGTCCC,-0.243 ± 0.0028
2,CATGTACC,-0.115 ± 0.026
3,ACCACGCA,0.0893 ± 0.0056
4,AAGCCAGT,-0.0999 ± 0.034
5,CTCATGAA,0.0567 ± 0.055
6,CCGTGGGC,-0.2115 ± 0.0018
7,ACCACCCC,0.0435 ± 0.03
8,CGTATGCC,-0.0525 ± 0.034
9,GACGCGAC,-0.108 ± 0.084
10,TAGCGGCA,-0.00468 ± 0.025
11,AATAGATT,0.117 ± 0.049
12,ACGCGTGC,0.177 ± 0.049
13,ATCACGAT,0.00138 ± 0.12
14,ATTCATTG,0.161 ± 0.087
15,GCATGCAA,0.244 ± 0.014
16,TACCAACA,0.163 ± 0.027
17,GTATAGAC,0.121 ± 0.0088
18,TATGTGAA,0.308 ± 0.017
19,AGATATAG,0.174 ± 0.0033
20,AGAGCTAA,-0.0564 ± 0.081
21,CTCTATCA,-0.0317 ± 0.017
22,CCCCACAG,-0.0544 ± 0.039
23,CTCGTCTC,-0.0179 ± 0.03
24,GCATGGGA,-0.0247 ± 0.032
25,CCATATAA,0.0911 ± 0.065

row,Sequence,PBM 8-mer E-score
1,ACCATTCT,0.0547 ± 0.046
2,TAAGGGTA,0.115 ± 0.039
3,ACGCCCCG,-0.107 ± 0.028
4,ATATTGCG,0.117 ± 0.029
5,ATATTTAA,0.334 ± 0.019
6,CTGGATCA,-0.158 ± 0.033
7,ATTACTAC,0.256 ± 0.011
8,AACCACGT,0.288 ± 0.032
9,CTAGGGGA,0.0989 ± 0.024
10,ACCAAGAC,-0.0903 ± 0.027
11,TGTGCACA,0.0196 ± 0.045
12,ATTTACGA,0.0937 ± 0.12
13,CACATTAC,0.2476 ± 0.0022
14,ACATTCAG,0.0112 ± 0.042
15,CTCAACTC,0.0172 ± 0.017
16,GCTTATTA,0.172 ± 0.037
17,AAAGGGGT,0.123 ± 0.013
18,ATTGGGGG,-0.0095 ± 0.0052
19,CTGTCTAC,-0.085 ± 0.0076
20,CTAGTAAA,0.12 ± 0.047
21,CTTTTTCA,0.0855 ± 0.061
22,CATTCACA,0.248 ± 0.016
23,ATAAATAG,0.191 ± 0.021
24,GGATATTA,0.161 ± 0.084
25,CGGGTCCC,-0.36 ± 0.051

row,Sequence,PBM 8-mer E-score
1,GATATTAC,0.178 ± 0.026
2,ATTGTATG,0.135 ± 0.036
3,GATGTATA,0.107 ± 0.023
4,CTCTTCAC,0.129 ± 0.00049
5,CACGGACA,-0.212 ± 0.011
6,AGATACCC,0.264 ± 0.0095
7,AGAGTCAA,-0.0327 ± 0.08
8,CATCTTGA,0.00562 ± 0.03
9,AACATGCT,0.126 ± 0.0074
10,AGAGTTGC,-0.124 ± 0.013
11,GAAAGGCC,-0.146 ± 0.053
12,ACAATAAC,0.0634 ± 0.07
13,GTTATATA,0.264 ± 0.022
14,GTGCATCA,0.0111 ± 0.045
15,AGTTCCAA,-0.0402 ± 0.057
16,GTGTATAA,0.103 ± 0.024
17,ATTAAATA,0.0773 ± 0.0041
18,CCCAGGTA,-0.0104 ± 0.052
19,CGCCCCAG,0.0339 ± 0.02
20,CGGCACCC,-0.139 ± 0.13
21,AGTCTCTA,0.0513 ± 0.038
22,CAATAGAA,0.0449 ± 0.032
23,AAGCGCTA,0.0638 ± 0.1
24,AAAAAGGC,0.00635 ± 0.045
25,ATTACTAG,-0.00656 ± 0.053

row,Sequence,PBM 8-mer E-score
1,GGCAGTAC,0.105 ± 0.086
2,ATGGGATA,0.179 ± 0.02
3,CAAGTATA,0.142 ± 0.1
4,AGTATACA,0.218 ± 0.026
5,AGAATTTA,0.284 ± 0.096
6,CCTTGACG,-0.0891 ± 0.0072
7,AATGTATA,0.269 ± 0.048
8,CTATGTGA,0.148 ± 0.044
9,ACCACGTG,0.436 ± 0.012
10,ATTATAAA,0.263 ± 0.069
11,GACTTTGA,0.147 ± 0.062
12,AGATTGGC,-0.253 ± 0.0034
13,AATGCATG,0.233 ± 0.038
14,CATGCACA,0.251 ± 0.033
15,AGGTTGCC,-0.164 ± 0.035
16,ATATCCTC,0.265 ± 0.056
17,GGATTGCC,-0.202 ± 0.012
18,AATATAGT,0.152 ± 0.037
19,CACAATAA,0.0537 ± 0.028
